Results filed as inconclusive are left out. Values without a mark were called inactive. The source made the active and inactive calls. Calls come from the whole dose curve; as a rule, active = well fitted inhibition curve with a large enough effect; inconclusive = small, poorly fitted or top-dose-only effect; inactive = flat fitted curve, though single readings scatter.
Assay: BET inhibitor-based combinations targeting novel dependencies in MECOM-rearranged (r) AML: AML-191 cell line (AID 2202236; note: nearly all actives have a fitted effect of over 35% in size;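 for viability (% of control): plate controls were vehicle wells for no effect and wells without cells for full effect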)
Conditions: AML-191 viability, CellTiter-Glo luminescence, 48 h; series mostly up to 46 µM; viability (% of control): at the top concentration
In short: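 Readout: CellTiter-Glo luminescence. Exposure: 48 h, 11 concentrations, 500 cells/well. Metric: AUC and within-line Z-AUC after DMSO/empty-well normalization.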
Potency is the fitted concentration of half-maximal effect.

SMILES	viability (% of control)	Potency
C=CC(=O)N[C@H]1CCOC[C@H]1Nc1ncc2cc(-c3c(Cl)c(OC)cc(OC)c3Cl)ccc2n1	90.7%	
Fc1ccc(-c2csc3ncnc(NCc4ccc5c(c4)OCO5)c23)cc1		16.6 µM (active)
C=CCc1cccc(/C=N/NC(=O)CN2CCN(Cc3ccccc3)CC2)c1O		8.33 µM (active)
CN(C)C/C=C/C(=O)Nc1cc2c(Nc3ccc(F)c(Cl)c3)ncnc2cc1O[C@H]1CCOC1		7.42 µM (active)
COc1cc(OC)c(/C=C/S(=O)(=O)Cc2ccc(OC)c(OP(=O)(O)O)c2)c(OC)c1		0.118 µM (active)
Nc1nc(OC(c2ccc(-c3cccc(F)c3)cc2)C(F)(F)F)cc(-c2ccc(C[C@@H](N)C(=O)O)cc2)n1 (some centres not stated)	88%	
O=C(c1ccc(Nc2nc(C3CC3)cn3c(-c4cn[nH]c4)cnc23)c(F)c1)N1CCOCC1		20.9 µM (active)
O=C1S/C(=C\c2ccc(OCc3cccc(B(O)O)c3)cc2)C(=O)N1Cc1ccc(F)cc1		18.6 µM (active)
Cc1ccc(-c2ncn(-c3ccc(Nc4nccc(-c5cccc(N6CCOCC6)c5)n4)cc3)n2)cn1		2.35 µM (active)
CC1=C(/C=C/C(C)=C/C=C/C(C)=C/C=C/C=C(C)/C=C/C=C(C)/C=C/C2=C(C)CCCC2(C)C)C(C)(C)CCC1	94.7%	
O=C(NCc1ccccc1)[C@H](Cc1ccccc1)NC(=O)[C@H]1O[C@@H]1C(=O)NCCc1ccc(O)cc1	90.7%	
CCOc1cc(/C=C2/C(=O)N(c3ccccc3)N=C2C)cc(Cl)c1OCC(=O)OC	112%	
C=CC(=O)Nc1cccc(Oc2nc(Nc3ccc(N4CCN(C)CC4)cc3)nc3ccsc23)c1		23.5 µM (active)
Cc1ncsc1-c1ccc([C@H](C)NC(=O)[C@@H]2C[C@@H](O)CN2C(=O)[C@@H](NC(=O)COCCCOCCNC(=O)C[C@@H]2N=C(c3ccc(Cl)cc3)c3c(sc(C)c3C)-n3c(C)nnc32)C(C)(C)C)cc1		0.209 µM (active)
CC(C)(C)c1nc2c3cc[nH]c(=O)c3c3cc(F)ccc3c2[nH]1		0.662 µM (active)
CC(C)(C(=O)NCC(F)(F)C(F)(F)F)C(=O)N[C@@H]1C(=O)Nc2ccccc2-c2ccccc21	97.3%	
O=C1OC2(CCC(C(=O)Nc3ccn(-c4ccccc4F)n3)CC2)c2cnccc21 (configuration not stated)		18.6 µM (active)
CN(C)CC[C@H](CSc1ccccc1)Nc1ccc(S(=O)(=O)NC(=O)c2ccc(N3CCN(Cc4ccccc4-c4ccc(Cl)cc4)CC3)cc2)cc1[N+](=O)[O-]		2.35 µM (active)
CC(C)(C)c1[nH]cnc1/C=c1\[nH]c(=O)/c(=C/c2ccccc2)[nH]c1=O		0.059 µM (active)
CC[C@H](C)C(=O)O[C@H]1C[C@H](O)C=C2C=C[C@H](C)[C@H](CC[C@@H](O)C[C@@H](O)CC(=O)O)[C@H]21	98.7%	
COc1cc(C)c(/C=C/C(C)=C/C=C/C(C)=C/C(=O)O)c(C)c1C		1.86 µM (active)
CCNCCS(=O)(=O)NC[C@@]1(c2ccccc2)SC(NC(=O)C(C)(C)C)=NN1C(=O)C(C)(C)C		0.0209 µM (active)
CO[C@H]1O[C@@H]2O[C@@]3(C)CC[C@H]4[C@H](C)CC[C@@H]([C@H]1C)[C@@]24OO3		16.6 µM (active)
c1ccc2[nH]c(-c3cscn3)nc2c1		18.6 µM (active)
Cn1cc(C2=C(c3cn(C)c4cc([N+](=O)[O-])ccc34)C(=O)NC2=O)c2ccccc21		0.662 µM (active)
CC1(N)CCN(c2cnc(-c3cccc(Cl)c3Cl)c(N)n2)CC1	85.4% [at 15.6 µM]	
C[C@H]1CN(C2COC2)CCN1c1ccc(Nc2cc(-c3ccnc(N4CCn5c(cc6c5CC(C)(C)C6)C4=O)c3CO)cn(C)c2=O)nc1	96.6%	
